Reference: PubChem BioAssay AID1159580 (chemical genetic matrix, 2015)
In all, about 5,500 compounds went through this assay and about 2,000 (36%) were called active. About 18% were inconclusive and are not listed. Cut-off read from the data, not from the text of the source: active = normalized growth mostly below about 0.91 (no sharp cut-off); inconclusive = no clear call, values can overlap the other calls; inactive = mostly above about 0.92. Some of the results follow.

Test: chemical genetic growth profiling, strain panel (AID 1159580);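 note: tested at 20 µM; growth read once vehicle control cultures reached saturation at 30 °C; 1 = growth at the plate median or of vehicle wells; lower values mean less growth of the strain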
Conditions: S. cerevisiae deletion strains, growth OD

Measured: normalized growth

Nc1ncn[nH]1
inactive: locus YAL021C, strain ccr4, hits give low values 0.986 | locus YAL026C, strain drs2, hits give low values 1.02 | locus YAL030W, strain snc1, hits give low values 1.02 | locus YBL061C, strain skt5, hits give low values 1.02 | locus YBR009C, strain hhf1, hits give low values 1.04 | locus YBR023C, strain chs3, hits give low values 1.02 | locus YBR171W, strain sec66, hits give low values 1.02 | locus YBR231C, strain swc5, hits give low values 1.02 | locus YBR279W, strain paf1, hits give low values 1.02 | locus YCL011C, strain gbp2, hits give low values 1.02 | locus YCL016C, strain dcc1, hits give low values 1.02 | locus YCL061C, strain MRC1, hits give low values 1.02 | locus YCL069W, strain vba3, hits give low values 1.02 | locus YCR088W, strain abp1, hits give low values 1.02 | locus YDL005C, strain med2, hits give low values 1.02 | locus YDL040C, strain nat1, hits give low values 1.02 | locus YDR001C, strain nth1, hits give low values 1.02 | locus YDR069C, strain doa4, hits give low values 1.03 | locus YDR137W, strain rgp1, hits give low values 1 | locus YDR159W, strain sac3, hits give low values 1.05 | locus YDR195W, strain ref2 1.01 | locus YDR297W, strain sur2, hits give low values 1.01 | locus YDR334W, strain swr1, hits give low values 1.02 | locus YDR335W, strain msn5, hits give low values 1.02 | locus YDR392W, strain spt3, hits give low values 0.966 | locus YEL003W, strain gim4, hits give low values 1.02 | locus YEL037C, strain rad23, hits give low values 1.02 | locus YEL061C, strain CIN8 (second series), hits give low values 1.01 | locus YER015W, strain faa2, hits give low values 1.02 | locus YER016W, strain bim1, hits give low values 1.03 | locus YER111C, strain swi4, hits give low values 1.02 | locus YER155C, strain BEM2 (second series), hits give low values 1.04 | locus YFR010W, strain ubp6, hits give low values 1.02 | locus YGL167C, strain pmr1, hits give low values 1.02 | locus YGL173C, strain kem1, hits give low values 1.02 | locus YGL227W, strain vid30, hits give low values 1.02 | locus YGL240W, strain doc1, hits give low values 1.05 | locus YGL253W, strain hxk2, hits give low values 1.01 | locus YHR013C, strain ard1, hits give low values 1.01 | locus YHR027C, strain rpn1, hits give low values 1.02 | locus YHR030C, strain SLT2, hits give low values 0.995 | locus YHR079C, strain IRE1, hits give low values 1 | locus YHR142W, strain chs7, hits give low values 0.97 | locus YJL092W, strain hpr5, hits give low values 1.02 | locus YJL095W, strain BCK1 (second series), hits give low values 1.02 | locus YJL095W, strain BCK1, hits give low values 0.967 | locus YJL115W, strain asf1, hits give low values 1.02 | locus YJL129C, strain trk1, hits give low values 1 | locus YJL154C, strain vps35, hits give low values 1.02 | locus YJL164C, strain tpk1, hits give low values 1 | locus YJL166W, strain qcr8, hits give low values 1.01 | locus YJL187C, strain SWE1, hits give low values 1.02 | locus YJR066W, strain TOR1, hits give low values 0.923 | locus YKL160W, strain elf1, hits give low values 0.974 | locus YKR026C, strain gcn3, hits give low values 1.01 | locus YKR091W, strain srl3, hits give low values 1.02 | locus YLL001W, strain dnm1, hits give low values 1.03 | locus YLL026W, hits give low values 1.01 | locus YLL041C, strain sdh2, hits give low values 1.02 | locus YLR027C, strain aat2, hits give low values 1.01 | locus YLR113W, strain HOG1, hits give low values 0.985 | locus YLR221C, strain rsa3, hits give low values 0.995 | locus YLR258W, strain gsy2, hits give low values 1.03 | locus YLR262C, strain YPT6 (second series), hits give low values 1 | locus YLR320W, strain mms22, hits give low values 1.03 | locus YLR342W, strain FKS1, hits give low values 1.01 | locus YLR357W, strain rsc2, hits give low values 1.06 | locus YLR370C, strain arc18, hits give low values 1.01 | locus YLR384C, strain iki3, hits give low values 1 | locus YML120C, strain ndi1, hits give low values 0.997 | locus YMR058W, strain fet3, hits give low values 1.02 | locus YMR125W, strain sto1, hits give low values 1.05 | locus YMR129W, hits give low values 1.01 | locus YMR205C, strain PFK2, hits give low values 1.05 | locus YMR231W, strain pep5, hits give low values 1.02 | locus YNL071W, strain lat1, hits give low values 1.01 | locus YNL183C, strain NPR1, hits give low values 0.933 | locus YNL209W, strain ssb2, hits give low values 1.01 | locus YNL248C, strain rpa49, hits give low values 0.985 | locus YNL322C, strain KRE1 (second series), hits give low values 1 | locus YNR049C, strain mso1, hits give low values 1.02 | locus YOR001W, strain rrp6, hits give low values 1 | locus YOR070C, strain gyp1, hits give low values 1.03 | locus YOR080W, strain dia2, hits give low values 1.02 | locus YOR083W, strain WHI5, hits give low values 0.979 | locus YOR106W, strain vam3, hits give low values 0.987 | locus YOR231W, strain MKK1, hits give low values 0.988 | locus YOR265W, strain rbl2, hits give low values 1.01 | locus YOR270C, strain vph1, hits give low values 1.02 | locus YOR290C, strain snf2, hits give low values 0.982 | locus YPL051W, strain arl3, hits give low values 0.988 | locus YPL078C, strain atp4, hits give low values 0.982 | locus YPL106C, strain sse1, hits give low values 1.05 | locus YPL240C, strain hsp82, hits give low values 1.02 | locus YPL256C, strain CLN2, hits give low values 0.96

O=C(O)[C@@H]1CCN1
inactive: locus YAL040C, strain CLN3, hits give low values 1.01 | locus YDR363W, strain ESC2, hits give low values 0.998 | locus YER002W, strain NOP16, hits give low values 0.998 | locus YGR078C, strain PAC10, hits give low values 1.01 | locus YGR229C, strain SMI1, hits give low values 0.984 | locus YMR263W, strain SAP30, hits give low values 0.998 | locus YMR307W, strain GAS1, hits give low values 0.992 | locus YNL153C, strain GIM3, hits give low values 0.996 | locus YNL175C, strain NOP13, hits give low values 1.01 | locus YNL197C, strain WHI3, hits give low values 1.02 | locus YNL224C, strain SQS1, hits give low values 0.963 | locus YOR083W, strain WHI5 (second series), hits give low values 1 | locus YPL055C, strain LGE1, hits give low values 0.996 | locus YPL241C, strain CIN2, hits give low values 1.01
